From PubChem BioAssay AID847 (SRMLSC, 2007)
Among all 41,000 compounds or so, about 190 (0.46%) were called active.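 Rule for the calls: active = viability at or below the median of all test compounds minus 3 SD, in both replicates if run twice (cut at about 45% in these data); inconclusive = duplicate replicates that disagree with each other; inactive = viability above that cutoff in every replicate.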 Many of the other results were omitted from the sample, so actives are more common in it than they were.

Assay: SK-BR-3 proliferation inhibitors, primary screen, cell-based, human, 24 h (AID 847);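 note: 100% = median untreated cell wells and 0% = median positive control drug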
Conditions: SK-BR-3 viability, CellTiter-Glo ATP luminescence, at 10 µM, active compounds read low
In the case of `COc1ccc(CCNC(=O)CSc2nc(C)nc3c2oc2ccccc23)cc1OC`, the viability is reported as 131% (inactive). With `O=C(O)c1ccc(F)c(S(=O)(=O)Nc2ccccc2)c1` the viability was 99.6% (inactive). With `Cc1ccc(C(=O)NCCNS(=O)(=O)c2ccccc2)cc1` the viability was 104% (inactive). In the case of `COc1ccc(N2CC(C)Cn3c2nc2c3c(=O)n(Cc3ccccc3F)c(=O)n2C)c(OC)c1` (stereo not drawn), the viability is reported as 89.5% (inactive). In the case of `O=C(c1cccc(S(=O)(=O)N2CCOCC2)c1)N1CCOCC1`, the viability is reported as 94.3% (inactive). With `Cn1nnnc1SCC(=O)N1CCN(Cc2ccccc2)CC1` the viability was 103% (inactive). In the case of `O=C(Cc1cccs1)N1CCCC(c2nc(-c3ccc(S(=O)(=O)N4CCCC4)cc3)no2)C1` (stereo not drawn), the viability is reported as 72.5% (inactive). For `CC(C(=O)O)N1C(=O)c2cccc3cccc1c23` (stereo not drawn), the viability was 91.2% (inactive). With `O=C(c1ccco1)N1CCN(C(=O)C2c3ccccc3Oc3ccccc32)CC1` the viability was 99.4% (inactive). For `CC(C)=C(NC(=O)c1ccco1)C(=O)NCCc1nc2ccccc2[nH]1`, the viability was 122% (inactive). In the case of `O=c1[nH]c(-c2ccccc2)c(-c2ccccc2)[nH]1`, the viability is reported as 96.3% (inactive). In the case of `c1ccc(-n2ncc3c(N4CCCC4)ncnc32)cc1`, the viability is reported as 86.5% (inactive). In the case of `O=C(CSc1ncccn1)NCCc1ccccc1`, the viability is reported as 89.6% (inactive). With `CC(=O)Oc1cccc(N2C(=O)C3CC=C(Cl)CC3C2=O)c1` (stereo not drawn) the viability was 73.3% (inactive). For `O=C(c1cccs1)N1CCN(C(=O)N2CCOCC2)CC1`, the viability was 119% (inactive). For `CCCC(NS(=O)(=O)c1ccc(OC)cc1)C(=O)O` (stereo not drawn), the viability was 97.5% (inactive). In the case of `Cc1cc(NC(=O)CCC2COc3ccccc3O2)no1` (stereo not drawn), the viability is reported as 94.5% (inactive). With `O=C(Nc1nc2cc3c(cc2s1)OCCO3)c1cccc(S(=O)(=O)N2CCOCC2)c1` the viability was 79.5% (inactive). With `O=C(c1cccc(C(=O)N2CCc3ccccc32)n1)N1CCc2ccccc21` the viability was 101% (inactive). For `c1cnc(NC2C3CC4CC(C3)CC2C4)nc1` (stereo not drawn), the viability was 98.3% (inactive). In the case of `CCOC(=O)c1cnc(-n2nc(C)cc2C)nc1-n1nc(C)cc1C`, the viability is reported as 108% (inactive). With `O=C1Nc2ccccc2C12Nc1ccccc1S2` (stereo not drawn) the viability was 75.9% (inactive). With `Cc1ccc2[nH]c(=O)c(COC(=O)c3ccccn3)cc2c1` the viability was 100% (inactive). In the case of `O=C(OC(C(=O)NC1CCCC1)c1ccc(F)cc1)c1ccno1` (stereo not drawn), the viability is reported as 107% (inactive). With `CCc1ccc(-c2nnn(Cc3nn[nH]n3)n2)cc1` the viability was 112% (inactive). With `CC(=O)CSc1nnc(CSc2ncccn2)n1C1CCCCC1` the viability was 77.2% (inactive). For `CCc1nnc(NC(=O)CSc2nnc(COc3ccc(C#N)cc3)n2-c2ccccc2)s1`, the viability was 86% (inactive). In the case of `CCOC(=O)c1ccccc1NC(=O)CC1Nc2ccccc2NC1=O` (stereo not drawn), the viability is reported as 47.2% (inactive). For `O=C(Nc1ccccc1N1CCN(C(=O)c2ccccc2)CC1)c1ccc2c(c1)OCO2`, the viability was 68% (inactive). For `COc1ccc(N2CCN(CCNC(=O)c3nnc(Cc4c(F)cccc4Cl)o3)CC2)cc1`, the viability was 75% (inactive). With `O=C(Oc1ccccc1)c1ccc2nccnc2c1` the viability was 80.4% (inactive). In the case of `c1ccc(-c2nnc(SCc3nc4ccccc4[nH]3)o2)cc1`, the viability is reported as 70.7% (inactive). With `O=C(c1ccco1)N(Cc1nc2ccccc2c(=O)[nH]1)C1CCCC1` the viability was 87.8% (inactive). In the case of `Cc1cnc(NC(=O)CSc2nnc(-c3ccc(Cl)cc3Cl)n2N)s1`, the viability is reported as 88.8% (inactive). For `Cc1cc(C)cc(NC(=O)N2CCC(NC(=O)c3ccc(F)cc3)CC2)c1`, the viability was 103% (inactive). In the case of `Cc1ccc(S(=O)(=O)N2CCC(C(=O)N[C@@H](C)C(=O)NCCc3ccccc3)CC2)cc1`, the viability is reported as 100% (inactive). For `CCCc1nnc(NC(=O)c2cc(OC)cc(OC)c2)s1`, the viability was 81.5% (inactive). In the case of `COC(=O)c1cn(CC(=O)NCc2cccs2)c2ccccc12`, the viability is reported as 108% (inactive). With `COC(=O)COc1ccc2oc(=O)cc(C)c2c1` the viability was 87% (inactive). For `CCn1cc(NC(=O)Nc2ccc(OC)c(OC)c2)c(C(N)=O)n1`, the viability was 90.8% (inactive). With `O=C(NCCCNCc1ccccc1)c1ccc(/C=N/O)nc1` the viability was 117% (inactive). For `Cn1c(SCC(=O)Nc2cccc(NC(=O)c3cccs3)c2)nnc1-c1ccncc1`, the viability was 91.4% (inactive). With `CCN(CC)C(=O)CSc1nnc(-c2cccc(OC)c2)o1` the viability was 88.1% (inactive).
